Results as given in the supplement of paper PMC10849652.
Targets with a hit are over-represented here; the source holds about 8,800 in all. About 0.5% of all pairs of compound and target were hits.

How the values were obtained:
Experiment in all cases: log2 fold change, soluble protein after heating vs DMSO (PISA); higher = thermal stabilisation; K562 lysate, 10 uM; active = over 0.2 and 3.5 SD of the protein, either way, in both replicates (recomputed)
nilotinib = compound: Cc1cn(-c2cc(NC(=O)c3ccc(C)c(Nc4nccc(-c5cccnc5)n4)c3)cc(C(F)(F)F)c2)cn1 [nilotinib]
In short: (§1)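 Following dounce homogenisation of K562 pellets in PBS pH 7.4 with 1 mM MgCl2, crude extract at 1 mg/mL protein was incubated for 30 min with 10 μM compound. Aliquots were then heated for 3 min over 48°C-58°C and pooled, NP-40 was added to 0.5% at 4°C, and soluble protein was recovered as the supernatant at 21,000xg for 90 min. Channel-sum-equalised TMTpro 16plex LC-MS/MS quantified this protein. Each value, from duplicates, is a log-two fold change in thermal stability relative to solvent controls.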

[1] = compound: Cc1nc(Nc2n[nH]c3c2CN(C(=O)N[C@H](CN(C)C)c2ccccc2)C3(C)C)c2sccc2n1
In short: as §1

dasatinib = compound: Cc1nc(Nc2ncc(C(=O)Nc3c(C)cccc3Cl)s2)cc(N2CCN(CCO)CC2)n1 [dasatinib]
In short: as §1

[2] = compound: Cc1ncc(-c2ccnc(Nc3ccc(S(C)(=O)=O)cc3)n2)n1C(C)C
In short: as §1

[3] = compound: Cn1cc(-c2ccc3c(c2)CCN3C(=O)Cc2cccc(C(F)(F)F)c2)c2c(N)ncnc21
In short: as §1

quisinostat = compound: Cn1cc(CNCC2CCN(c3ncc(C(=O)NO)cn3)CC2)c2ccccc21 [quisinostat]
In short: as §1

tipifarnib = compound: Cn1cncc1[C@@](N)(c1ccc(Cl)cc1)c1ccc2c(c1)c(-c1cccc(Cl)c1)cc(=O)n2C [tipifarnib]
In short: as §1

[4] = compound: NC(=O)Nc1cc(-c2cccc(F)c2)sc1C(=O)N[C@H]1CCCNC1
In short: as §1

[5] = compound: NC(=O)c1cnc(N[C@@H]2CCCC[C@@H]2N)nc1Nc1cccc(-n2nccn2)c1
In short: as §1

[6] = compound: NC1(c2ccc(-c3nc4ccn5c(=O)[nH]nc5c4cc3-c3ccccc3)cc2)CCC1
In short: as §1

[7] = compound: NCC(=O)Nc1ccc(-n2nc(C(F)(F)F)cc2-c2ccc3c(ccc4ccccc43)c2)cc1
In short: as §1

vorinostat = compound: O=C(CCCCCCC(=O)Nc1ccccc1)NO [vorinostat]
In short: as §1

silmitasertib = compound: O=C(O)c1ccc2c(c1)nc(Nc1cccc(Cl)c1)c1ccncc12 [silmitasertib]
In short: as §1

[8] = compound: O=C1NC(=O)C(c2cnc3ccccn23)=C1c1cn2c3c(cc(F)cc13)CN(C(=O)N1CCCCC1)CC2
In short: as §1

entospletinib = compound: c1cn2cc(-c3ccc4cn[nH]c4c3)nc(Nc3ccc(N4CCOCC4)cc3)c2n1 [entospletinib]
In short: as §1

Measured: log2 fold change

MYCBP (UniProt Q99417)
UniProt Q99417, sequence (Q99417 whole entry, looked up): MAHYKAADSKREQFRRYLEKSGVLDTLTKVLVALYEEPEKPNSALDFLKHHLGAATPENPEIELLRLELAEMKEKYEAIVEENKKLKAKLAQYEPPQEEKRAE
inactive: nilotinib -0.034 | [1] 0.041 | dasatinib 0.019 | [2] 0.055 | [3] -0.011 | quisinostat -0.058 | tipifarnib -0.011 | [4] -0.038 | [5] -0.02 | [6] 0.029 | [7] 0.006 | vorinostat 0.113 | silmitasertib -0.015 | [8] -0.025 | entospletinib -0.075

N6AMT1 (UniProt Q9Y5N5)
UniProt Q9Y5N5, sequence (Q9Y5N5 whole entry, looked up, one chain of several): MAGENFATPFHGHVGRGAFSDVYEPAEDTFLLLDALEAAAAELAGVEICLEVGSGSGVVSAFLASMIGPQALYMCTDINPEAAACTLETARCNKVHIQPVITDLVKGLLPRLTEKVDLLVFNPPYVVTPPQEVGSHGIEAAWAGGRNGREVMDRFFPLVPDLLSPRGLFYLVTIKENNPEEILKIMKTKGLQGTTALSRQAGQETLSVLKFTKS
inactive: nilotinib -0.009 | [1] 0.1 | dasatinib 0.002 | [2] 0.018 | [3] 0.013 | quisinostat 0 | tipifarnib 0.06 | [4] -0.013 | [5] -0.027 | [6] 0.037 | [7] -0.043 | vorinostat 0.076 | silmitasertib -0.025 | [8] -0.007 | entospletinib -0.011

NTPCR (UniProt Q9BSD7)
UniProt Q9BSD7, sequence (Q9BSD7 whole entry, looked up): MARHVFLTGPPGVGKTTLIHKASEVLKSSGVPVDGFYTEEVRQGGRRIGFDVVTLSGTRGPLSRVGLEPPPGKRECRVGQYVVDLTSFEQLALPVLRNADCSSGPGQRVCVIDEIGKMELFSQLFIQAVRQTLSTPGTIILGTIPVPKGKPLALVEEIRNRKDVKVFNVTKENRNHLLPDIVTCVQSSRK
active: vorinostat -0.331
inactive: nilotinib 0.019 | [1] -0.01 | dasatinib -0.061 | [2] 0.056 | [3] 0.032 | quisinostat -0.088 | tipifarnib 0.003 | [4] 0.028 | [5] 0.017 | [6] -0.027 | [7] 0.014 | silmitasertib 0.029 | [8] 0.003 | entospletinib 0.059

NIFK (UniProt Q9BYG3)
UniProt Q9BYG3, sequence (Q9BYG3 whole entry, looked up): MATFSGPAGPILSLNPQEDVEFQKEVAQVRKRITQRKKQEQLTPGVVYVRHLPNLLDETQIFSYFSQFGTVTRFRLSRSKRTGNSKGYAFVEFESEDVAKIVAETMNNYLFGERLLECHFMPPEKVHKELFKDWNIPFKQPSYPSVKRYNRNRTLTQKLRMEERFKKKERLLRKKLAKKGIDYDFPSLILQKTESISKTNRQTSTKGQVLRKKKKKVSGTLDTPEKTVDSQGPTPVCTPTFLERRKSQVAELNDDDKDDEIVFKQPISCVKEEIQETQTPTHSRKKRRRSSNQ
inactive: nilotinib 0.033 | [1] -0.003 | dasatinib -0.012 | [2] 0.035 | [3] -0.01 | quisinostat -0.042 | tipifarnib 0.002 | [4] 0.037 | [5] -0.016 | [6] -0.038 | [7] 0.063 | vorinostat 0.063 | silmitasertib -0.001 | [8] 0.047 | entospletinib 0.044

NBN (UniProt O60934)
UniProt O60934, sequence (O60934 whole entry, looked up): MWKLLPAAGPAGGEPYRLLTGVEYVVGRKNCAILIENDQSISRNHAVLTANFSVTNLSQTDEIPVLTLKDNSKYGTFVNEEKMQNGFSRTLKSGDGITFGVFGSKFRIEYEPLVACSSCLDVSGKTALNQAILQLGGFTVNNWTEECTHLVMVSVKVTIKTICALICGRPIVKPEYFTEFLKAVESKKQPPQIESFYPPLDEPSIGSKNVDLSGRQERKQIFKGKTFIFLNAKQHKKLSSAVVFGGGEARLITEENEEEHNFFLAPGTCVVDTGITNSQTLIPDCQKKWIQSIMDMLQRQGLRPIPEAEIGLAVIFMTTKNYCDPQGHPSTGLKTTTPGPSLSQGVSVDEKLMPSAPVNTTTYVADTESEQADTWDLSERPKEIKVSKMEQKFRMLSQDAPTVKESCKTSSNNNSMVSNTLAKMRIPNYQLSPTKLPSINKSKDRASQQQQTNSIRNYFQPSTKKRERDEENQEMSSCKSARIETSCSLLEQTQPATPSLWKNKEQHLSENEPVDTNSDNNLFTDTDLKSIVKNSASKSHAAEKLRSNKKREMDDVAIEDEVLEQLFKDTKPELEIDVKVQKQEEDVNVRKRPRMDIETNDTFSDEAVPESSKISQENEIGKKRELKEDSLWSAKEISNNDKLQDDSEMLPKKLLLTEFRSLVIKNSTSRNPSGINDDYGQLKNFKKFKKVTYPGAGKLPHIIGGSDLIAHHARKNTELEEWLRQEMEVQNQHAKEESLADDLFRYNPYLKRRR
active: vorinostat -0.21
inactive: nilotinib 0.004 | [1] 0.013 | dasatinib -0.019 | [2] 0.037 | [3] 0.03 | quisinostat 0.011 | tipifarnib 0.005 | [4] 0.046 | [5] -0.024 | [6] -0.015 | [7] -0.009 | silmitasertib 0.023 | [8] -0.008 | entospletinib -0.005

MTOR (UniProt P42345)
active: vorinostat -0.305
inactive: nilotinib 0.007 | [1] -0.022 | dasatinib -0.064 | [2] 0.001 | [3] 0.039 | quisinostat -0.067 | tipifarnib 0.015 | [4] 0.04 | [5] 0.017 | [6] -0.033 | [7] -0.035 | silmitasertib 0.146 | [8] -0.013 | entospletinib -0.024

NFATC2 (UniProt Q13469)
UniProt Q13469, sequence (Q13469 whole entry, looked up): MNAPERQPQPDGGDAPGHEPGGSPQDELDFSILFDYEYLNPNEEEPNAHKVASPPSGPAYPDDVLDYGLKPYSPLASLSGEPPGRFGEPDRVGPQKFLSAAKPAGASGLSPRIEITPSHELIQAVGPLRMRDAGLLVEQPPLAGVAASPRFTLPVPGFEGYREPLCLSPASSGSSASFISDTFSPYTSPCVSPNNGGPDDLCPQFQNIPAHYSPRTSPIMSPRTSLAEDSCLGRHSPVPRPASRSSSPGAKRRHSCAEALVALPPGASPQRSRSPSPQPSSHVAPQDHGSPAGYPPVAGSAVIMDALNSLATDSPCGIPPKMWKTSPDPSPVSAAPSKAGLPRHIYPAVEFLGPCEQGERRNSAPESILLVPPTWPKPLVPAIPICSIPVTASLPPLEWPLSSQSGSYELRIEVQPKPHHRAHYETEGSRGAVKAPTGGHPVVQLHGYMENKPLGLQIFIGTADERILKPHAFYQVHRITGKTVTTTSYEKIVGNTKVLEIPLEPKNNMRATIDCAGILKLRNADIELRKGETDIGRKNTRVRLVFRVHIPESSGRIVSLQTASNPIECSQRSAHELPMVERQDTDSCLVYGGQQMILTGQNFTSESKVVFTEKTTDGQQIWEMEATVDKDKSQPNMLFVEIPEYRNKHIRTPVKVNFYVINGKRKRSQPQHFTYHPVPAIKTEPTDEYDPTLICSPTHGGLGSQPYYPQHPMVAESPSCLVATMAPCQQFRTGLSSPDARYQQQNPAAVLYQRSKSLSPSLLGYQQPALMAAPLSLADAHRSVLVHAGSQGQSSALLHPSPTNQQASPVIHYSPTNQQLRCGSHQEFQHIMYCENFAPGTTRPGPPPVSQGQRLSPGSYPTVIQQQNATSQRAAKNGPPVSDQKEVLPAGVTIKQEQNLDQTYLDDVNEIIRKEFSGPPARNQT
inactive: nilotinib -0.001 | [1] -0.052 | dasatinib -0.033 | [2] 0.061 | [3] -0.001 | quisinostat -0.133 | tipifarnib -0.021 | [4] 0.024 | [5] -0.025 | [6] -0.023 | [7] 0.02 | silmitasertib 0.021 | [8] 0.044 | entospletinib -0.062
active: vorinostat -0.411

MSH6 (UniProt P52701)
UniProt P52701, sequence (P52701 whole entry, looked up): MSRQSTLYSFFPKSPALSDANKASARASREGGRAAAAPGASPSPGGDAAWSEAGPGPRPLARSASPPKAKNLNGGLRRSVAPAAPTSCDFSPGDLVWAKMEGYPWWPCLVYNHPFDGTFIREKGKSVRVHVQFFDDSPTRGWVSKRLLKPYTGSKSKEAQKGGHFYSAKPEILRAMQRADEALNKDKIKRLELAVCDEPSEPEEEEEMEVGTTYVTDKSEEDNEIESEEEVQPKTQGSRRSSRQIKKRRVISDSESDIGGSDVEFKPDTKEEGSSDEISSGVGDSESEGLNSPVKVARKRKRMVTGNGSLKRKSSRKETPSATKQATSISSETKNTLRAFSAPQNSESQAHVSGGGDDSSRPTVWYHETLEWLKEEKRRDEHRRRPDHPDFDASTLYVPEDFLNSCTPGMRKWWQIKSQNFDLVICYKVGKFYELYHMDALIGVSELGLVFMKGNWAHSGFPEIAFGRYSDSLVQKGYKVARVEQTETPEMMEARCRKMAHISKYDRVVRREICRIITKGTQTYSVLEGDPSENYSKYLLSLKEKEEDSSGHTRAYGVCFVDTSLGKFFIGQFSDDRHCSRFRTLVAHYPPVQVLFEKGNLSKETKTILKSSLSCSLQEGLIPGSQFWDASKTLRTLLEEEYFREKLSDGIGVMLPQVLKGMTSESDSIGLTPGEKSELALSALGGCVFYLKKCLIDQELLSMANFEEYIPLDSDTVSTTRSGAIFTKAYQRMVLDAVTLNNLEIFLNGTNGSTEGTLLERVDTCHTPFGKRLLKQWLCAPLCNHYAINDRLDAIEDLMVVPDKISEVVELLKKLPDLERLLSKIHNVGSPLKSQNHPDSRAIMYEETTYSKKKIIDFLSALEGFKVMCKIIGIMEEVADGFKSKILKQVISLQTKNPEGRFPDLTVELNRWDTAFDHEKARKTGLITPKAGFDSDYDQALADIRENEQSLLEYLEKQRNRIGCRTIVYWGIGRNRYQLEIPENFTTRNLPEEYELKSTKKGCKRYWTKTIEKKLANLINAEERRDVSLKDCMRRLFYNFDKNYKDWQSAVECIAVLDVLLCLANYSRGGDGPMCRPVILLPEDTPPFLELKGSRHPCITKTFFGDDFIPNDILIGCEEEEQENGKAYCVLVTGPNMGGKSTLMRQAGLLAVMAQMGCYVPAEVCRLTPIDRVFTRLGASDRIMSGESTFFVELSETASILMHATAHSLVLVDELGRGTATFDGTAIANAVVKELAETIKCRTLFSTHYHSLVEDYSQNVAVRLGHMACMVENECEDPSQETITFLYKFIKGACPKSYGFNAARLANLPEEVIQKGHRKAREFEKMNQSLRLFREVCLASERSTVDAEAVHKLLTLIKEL
active: vorinostat -0.287
inactive: nilotinib -0.005 | [1] 0.011 | dasatinib -0.073 | [2] -0.002 | [3] 0.03 | quisinostat -0.091 | tipifarnib -0.009 | [4] 0.072 | [5] 0.006 | [6] -0.045 | [7] 0.008 | silmitasertib 0.063 | [8] 0.016 | entospletinib -0.012

OCRL (UniProt Q01968)
UniProt Q01968, sequence (Q01968 whole entry, looked up): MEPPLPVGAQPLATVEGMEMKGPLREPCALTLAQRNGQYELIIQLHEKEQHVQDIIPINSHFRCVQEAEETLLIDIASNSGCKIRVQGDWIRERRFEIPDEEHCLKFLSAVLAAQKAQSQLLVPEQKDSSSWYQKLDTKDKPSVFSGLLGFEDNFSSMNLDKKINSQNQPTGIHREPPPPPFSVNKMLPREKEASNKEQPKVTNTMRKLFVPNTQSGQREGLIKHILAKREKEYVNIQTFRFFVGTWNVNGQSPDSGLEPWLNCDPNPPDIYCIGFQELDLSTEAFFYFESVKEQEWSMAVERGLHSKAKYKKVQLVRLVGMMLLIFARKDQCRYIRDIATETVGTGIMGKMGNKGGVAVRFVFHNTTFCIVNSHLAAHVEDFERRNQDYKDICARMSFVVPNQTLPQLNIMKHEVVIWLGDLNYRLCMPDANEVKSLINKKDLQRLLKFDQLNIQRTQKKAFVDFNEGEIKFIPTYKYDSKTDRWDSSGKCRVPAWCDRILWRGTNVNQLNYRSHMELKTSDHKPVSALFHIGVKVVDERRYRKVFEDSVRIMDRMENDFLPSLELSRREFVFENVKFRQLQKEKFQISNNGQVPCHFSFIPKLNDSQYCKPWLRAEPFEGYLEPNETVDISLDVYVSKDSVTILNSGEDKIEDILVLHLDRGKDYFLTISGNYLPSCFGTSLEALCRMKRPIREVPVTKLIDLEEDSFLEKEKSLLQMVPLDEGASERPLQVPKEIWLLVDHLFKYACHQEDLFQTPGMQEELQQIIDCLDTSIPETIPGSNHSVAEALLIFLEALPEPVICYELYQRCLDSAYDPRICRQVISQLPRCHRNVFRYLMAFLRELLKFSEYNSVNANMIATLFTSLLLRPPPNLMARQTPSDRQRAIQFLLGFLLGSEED
inactive: nilotinib -0.095 | [1] 0.083 | dasatinib -0.044 | [2] -0.051 | [3] 0.053 | quisinostat -0.089 | tipifarnib 0.048 | [4] -0.018 | [5] -0.012 | [6] 0.024 | [7] 0.134 | silmitasertib 0.032 | [8] 0.019 | entospletinib -0.032
active: vorinostat -0.43
